Consider 40 compounds from PubChem BioAssay (NCATS).

Records with an inconclusive call do not appear. A number with no mark means an inactive call. The source made the active and inactive calls. Calls follow the shape of the dose curve; as a rule, active = well fitted cell-killing curve with a large enough effect; inconclusive = small, poorly fitted or top-dose-only effect, or effect the other way; inactive = no such curve, though single readings can be large or run the other way.
Potency is read from the fitted curve at half-maximal effect.

A short description of the assay: Quantitative High-Throughput drug screen in 47 multiple myeloma cell lines against the NCATS MIPE library collection: PCM6_Riken cell viability assay (AID 1919870). Also: nearly all actives have a fitted effect of over 30% in size. The conditions noted are these: CellTiter-Glo ATP, 48 h; series mostly up to 45.8 µM; viability (% of control): at the top concentration. An excerpt:
PI: Beverly A. Mock Ph.D.
Laboratory of Cancer Biology and Genetics,
Center for Cancer Research, National Cancer Institute,
National Institute of Health, Bethesda, Maryland
Drug resistance and disease progression are common in multiple myeloma (MM) patients, underscoring the need for new therapeutic combinations. […] We hypothesized that effective combinations would reduce MYC expression and enhance p16 activity. […] These preclinical data identify potentially useful drug combinations for evaluation in drug-resistant MM and reveal potential mechanisms of combined drug sensitivity.
Described herein is the primary MIPE qHTS used to cherrypick compounds. Validated compounds were then further tested for potential synergistic activiy.
[1] Peat TJ, Gaikwad SM, Dubois W, Gyabaah-Kessie N, Zhang S, Gorjifard S, Phyo Z, Andres M, Hughitt VK, Simpson RM, Miller MA, Girvin AT, Taylor A, Williams D, D'Antonio N, Zhang Y, Rajagopalan A, Flietner E, Wilson K, Zhang X, Shinn P, Klumpp-Thomas C, McKnight C, Itkin Z, Chen L, Kazandijian D, Zhang J, Michalowski AM, Simmons JK, Keats J, Thomas CJ, Mock BA. Drug combinations identified by high-throughput screening promote cell cycle transition and upregulate Smad pathways in myeloma. Cancer Lett. 2023 Aug 1;568:216284. doi: 10.1016/j.canlet.2023.216284. Epub 2023 Jun 24. PMID: 37356470; PMCID: PMC10408729.
SEQUENCE No. (e.g., 1, 2, 3, etc.); […] (e.g., Cells, Incubation, Reagent, etc.); VALUE and DESCRIPTION.
1; Cells; 5 uL; white, solid bottom 1536-well Greiner assay plate.
2; Compounds; 23 nL; Kalypsis pin tool (Wako USA) equipped with a 1536-well pin head to transfer to the assay plates.
3; Incubation; 48 hours; 37C incubation.
4; Reagent;5uL; CellTiter Glo (Promega).
5; Detector; 425V; Luminescence; Viewlux PerkinElmer.
NOTES (numbers refer to Sequence numbers above)
1. The cell-based screening methods employed in this study were like those previously published. Briefly, the corresponding myeloma cell lines were screened in 1,536-well plates with 500 cells, 5-uL per well for inhibition of cell viability (assessed by measuring ATP levels with CellTiterGlo).
2. NCATS MIPE 4.0 library of approved and investigational drugs were added using the Kalypsis pin tool. Wells treated with DMSO only for 100% viability and media only for 0% viability were used as controls.
3. The assay plates were covered and incubated for 48 hours in a 37C, 5% CO2 incubator with controlled humidity.
4. After 48 hours, CellTilter-GloTM luminescent substrate mix (Promega) reagent was added to the assay plate and plates we incubated for 5 min at room temperature.
5. Signal was measured as median relative luminescence units on a ViewLux (PerkinElmer) multiplate reader.
[1] Heske CM, Davis MI, Baumgart JT, Wilson K, Gormally MV, Chen L, Zhang X, Ceribelli M, Duveau DY, Guha R, Ferrer M, Arnaldez FI, Ji J, Tran HL, Zhang Y, Mendoza A, Helman LJ, Thomas CJ. Matrix Screen Identifies Synergistic Combination of PARP Inhibitors and Nicotinamide Phosphoribosyltransferase (NAMPT) Inhibitors in Ewing Sarcoma. Clin Cancer Res. 2017 Dec 1;23(23):7301-7311. doi: 10.1158/1078-0432.CCR-17-1121. Epub 2017 Sep 12. PMID: 28899971; PMCID: PMC6636827.
Take `O=C(NOC[C@H](O)CO)c1ccc(F)c(F)c1Nc1ccc(I)cc1F`: the “viability (% of control)” value was 111%.

On to `Nc1nc2[nH]cc(CCc3ccc(C(=O)N[C@@H](CCC(=O)O)C(=O)O)cc3)c2c(=O)[nH]1`, for which the “viability (% of control)” value is 122%.

Turning to `NC(=O)C1CCCc2c1[nH]c1ccc(Cl)cc21` (stereo not given), the Potency is 16.6 µM (active).

Regarding `OC(CCN1CCCCC1)(c1ccccc1)C1CC2C=CC1C2` (stereo not given), the “viability (% of control)” value is 127%.

Turning to `CCOc1cc(C=C2C(=O)N(c3ccccc3)N=C2C)cc(Cl)c1OCC(=O)OC`, the Potency was 16.6 µM (active).

`CC(C)(Sc1ccc(CCN(CCCCC2CCCCC2)C(=O)NC2CCCCC2)cc1)C(=O)O`: the “viability (% of control)” value is 111%.

On to `Cc1cc2c(C(C)C)c(O)c(O)c(C=O)c2c(O)c1-c1c(C)cc2c(C(C)C)c(O)c(O)c(C=O)c2c1O`, for which the Potency was 6.62 µM (active).

Take `O=C(C=Cc1ccc(/C=C/C(=O)Nc2ccc(C3=NCCN3)cc2)cc1)Nc1ccc(C2=NCCN2)cc1`: the “viability (% of control)” value is 97.2%.

Turning to `Cc1cc(SCc2sc(-c3ccc(C(F)(F)F)cc3)nc2C)ccc1OCC(=O)O`, the “viability (% of control)” value is 105%.

As to `CCC(C)N(C)C(=O)c1cc2ccccc2c(-c2ccccc2Cl)n1` (stereo not given), the Potency was 16.6 µM (active).

For `CC(C[N+](C)(C)C)OC(N)=O` (stereo not given), the “viability (% of control)” value is 93%.

On to `CCc1ccc(CCOc2ccc(CC3SC(=O)NC3=O)cc2)nc1` (stereo not given), for which the Potency was 18.7 µM (active).

In the case of `O=c1ncn2nc(Sc3ccc(F)cc3F)ccc2c1-c1c(Cl)cccc1Cl`, the Potency was 13.2 µM (active).

As for `Cn1cnc([N+](=O)[O-])c1Sc1ncnc2nc[nH]c12`, the Potency is 11.8 µM (active).

Regarding `S=C(NCc1ccc2c(c1)OCO2)N1CCN(c2ncnc3c2oc2ccccc23)CC1`, the Potency is 4.81 µM (active).

Regarding `COc1ccc(CCN2CCN(CCCc3ccccc3)CC2)cc1OC`, the “viability (% of control)” value was 112%.

In the case of `Cc1cc(-c2ccc(CC(=O)Nc3ccc(-c4cccnc4)cc3)cc2)ccn1`, the Potency was 11.8 µM (active).

As to `O=C(O)CCc1ccc(NCc2cccc(Oc3ccccc3)c2)cc1`, the “viability (% of control)” value is 95.5%.

In the case of `CCN(CC)CCCC(C)Nc1ccnc2cc(Cl)ccc12` (stereo not given), the Potency was 10.5 µM (active).

For the compound `C[C@]12CC[C@H](O)CC1=CC[C@@H]1[C@H]2CC[C@]2(C)C(c3cccnc3)=CC[C@H]12`, the “viability (% of control)” value was 95.9% [at 23.2 µM].

On to `OCCn1cc(-c2cnc3nnn(Cc4ccc5ncccc5c4)c3n2)cn1`, for which the “viability (% of control)” value is 98.1%.

`Cc1cc(C=c2sc3nc4ccccc4n3c2=O)c(C)n1-c1ccccc1`: the “viability (% of control)” value was 86.7%.

As to `OCCC#Cc1nc(-c2ccc(F)cc2)c(-c2ccncc2)n1CCCc1ccccc1`, the Potency is 23.5 µM (active).

Consider `O=c1n(CCCN2CCN(c3cccc(Cl)c3)CC2)nc2ccccn12`, for which the “viability (% of control)” value was 108%.

As to `O=C(Nc1cccnc1)N1CCC(Cc2cccc(Oc3ccc(C(F)(F)F)cn3)c2)CC1`, the Potency was 14.8 µM (active).

With `COc1cc(F)c(F)c(Nc2ccc(I)cc2F)c1NS(=O)(=O)C1(C[C@H](O)CO)CC1`, the Potency was 14.8 µM (active).

`NC(=O)c1cnccn1`: the “viability (% of control)” value was 137%.

On to `Clc1cccc(Cl)c1NC1=NCCN1`, for which the “viability (% of control)” value is 108%.

In the case of `NNCCc1ccccc1`, the “viability (% of control)” value was 97%.

For `Cc1c(CN2CCN(C(=O)C(C)C)CC2)sc2c(N3CCOCC3)nc(-c3cnc(N)nc3)nc12`, the Potency is 0.235 µM (active).

With `CC1(C)CNc2cc(NC(=O)c3cccnc3NCc3ccncc3)ccc21`, the Potency is 1.32 µM (active).

As to `CS(=O)(=O)Oc1ccc2c(NC(N)=O)c(C(=O)c3ccc(Cl)cc3Cl)oc2c1`, the Potency is 20.9 µM (active).

Regarding `NS(=O)(=O)c1cc2c(cc1Cl)NC=NS2(=O)=O`, the “viability (% of control)” value is 126%.

In the case of `COc1ccc(CC2=NN3C([C@@H](CCc4ccccc4)[C@@H](C)O)=NC(C)C3C(=O)N2)cc1OC` (stereo not given in full), the “viability (% of control)” value is 140%.

In the case of `COc1ccc(-c2oc3cc(OC)ccc3c2C(=O)c2ccc(C#N)cc2)cc1`, the Potency was 5.26 µM (active).

Consider `CC(=O)NC(C)c1ccc(Oc2ccc(OC(C)C)cc2)cc1` (stereo not given), for which the Potency was 16.6 µM (active).

Turning to `Cc1n[nH]c(C)c1Cc1sc2c(c1C(=O)N1C[C@H](O)CO1)c(=O)n(C)c(=O)n2CC(C)C`, the “viability (% of control)” value is 104%.

`COc1cc2nccc(Oc3ccc(NC(=O)NC4CC4)c(Cl)c3)c2cc1C(N)=O`: the Potency is 16.6 µM (active).

In the case of `O=C(O)COCCN1CCN(C(c2ccccc2)c2ccc(Cl)cc2)CC1` (stereo not given), the “viability (% of control)” value is 133%.

With `c1ccc(-c2nn3c(c2-c2ccnc4cc(OCCN5CCOCC5)ccc24)CCC3)nc1`, the Potency was 1.48 µM (active).
